NPC1 prom act: NPC1 promoter activation | Huh7 NPC1 promoter luciferase reporter, 24 h | Potency, µM (series often up to 9.22 µM), for the others: top-dose activation, hits mostly activators | actives 2.4% (n = 320,000); note: % of control where 0% means no effect; nearly all actives have a fitted effect of over 60% in size
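NPC1 promoter–luciferase Huh7 cells; 24 h compound; luminescence.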
Rab9 promoter act: activates the Rab9 promoter | Huh7 Rab9 promoter-luciferase reporter, luminescence, 24 h | Potency, µM (doses to about 9.22 µM), for the others: top-dose activation, negative = inhibition, usual class: activators | actives 2.8% (n = 320,000); note: % of control where 0% means no effect; nearly all actives have a fitted effect of over 60% in size
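Luminescence read-out: Huh7 cells stably expressing Rab9-luciferase, treated 24 h with compound at 37 °C, then lysed with luciferase reagent for 10 min at ambient before reading.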
FLuc modulator: counter-screen for miR-21 project: firefly luciferase inhibitors or activators; purified FLuc, Km substrates, luminescence inhibition; Potency, µM (doses to about 57.5 µM), for the others: at the top dose activity change, negative = inhibition, usual class: inhibitors; actives 6.9% (n = 360,000); AID 588342;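 note: plate controls were vehicle for no effect and reference inhibitor for full effect; nearly all actives have a fitted effect of over 55% in size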
Target sequence (P08659 whole entry, looked up): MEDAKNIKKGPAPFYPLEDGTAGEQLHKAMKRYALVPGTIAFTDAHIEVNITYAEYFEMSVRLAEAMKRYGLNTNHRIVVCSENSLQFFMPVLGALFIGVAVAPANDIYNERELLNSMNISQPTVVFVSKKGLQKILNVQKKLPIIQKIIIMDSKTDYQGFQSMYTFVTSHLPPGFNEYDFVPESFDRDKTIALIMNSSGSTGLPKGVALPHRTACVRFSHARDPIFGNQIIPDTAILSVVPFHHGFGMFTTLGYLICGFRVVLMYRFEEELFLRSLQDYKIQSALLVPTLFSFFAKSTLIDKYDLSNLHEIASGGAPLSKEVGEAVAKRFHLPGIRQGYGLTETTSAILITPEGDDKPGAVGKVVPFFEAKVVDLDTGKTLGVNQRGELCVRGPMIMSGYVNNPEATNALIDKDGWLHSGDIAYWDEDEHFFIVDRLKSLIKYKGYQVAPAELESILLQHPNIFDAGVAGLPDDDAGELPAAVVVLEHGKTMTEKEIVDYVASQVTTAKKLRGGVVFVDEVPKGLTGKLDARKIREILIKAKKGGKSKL
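Purified P. pyralis luciferase, 10 nM final, with Km-level 10 uM D-luciferin and 10 uM ATP in 50 mM Tris acetate pH 7.5, 10 mM Mg acetate, 0.01% Tween-20, 0.05% BSA; 6-point qHTS titration about 60 µM downward; luminescence read.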
Luc counter: blocks Kinase-Glo luciferase, a counter-screen artifact | actives 0.28% (n = 200,000) | Q27757 | Kinase-Glo luciferase, ATP luminescence, 8 min | Potency, µM (top dose mostly 38.3 µM), inactives show at the top dose activity change, negative = inhibition, actives largely listed as inhibitors | AID 1379; note: % is set by controls: 0 for no effect and ±100 for the full control effect; nearly all actives have a fitted effect of over 60% in size
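Recombinant Kinase-Glo luciferase, 10 uM ATP (linear range), luciferin; imidazole pH 7.2 / KCl / MgCl2 / Tween / BSA buffer; 8 min RT; luminescence.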
ELG1 genotox: inducers of genotoxicity in HEK293T ELG1-luciferase cells | actives 1.3% (n = 330,000) | HEK293T ELG1-luciferase reporter, luminescence, 16 h | AID 504466 | Potency, µM (doses to about 46 µM), for inactives: top-dose activity change, positive = activation, hits mostly activators; note: % of control where 0% means no effect; nearly all actives have a fitted effect of over 60% in size
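Luminescence read-out: rising ELG1-luciferase signal, reflecting elevated ELG1 protein under genetic stress, flags genotoxic compounds. Cells were treated for 16 hr at 37 °C before ONE-Glo detection.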
SMN2 splice up: increases expression of the SMN2 splice variant; HEK293 SMN2-luciferase splicing reporter, luminescence, 30-36 h; Potency, µM (titrated, usually from 46.1 µM), inactives show at the highest dose activity change, positive = activation, usual class: activators; actives 2.8% (n = 210,000); AID 1458; note: % of control where 0% means no effect; nearly all actives have a fitted effect of over 55% in size
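HEK293 cells carry an SMN2 minigene-luciferase reporter in which exon 7 inclusion puts luciferase in frame. Cells were seeded at 2000 cells/well, attached for 10-12 hours, then exposed to compounds for 30-36 hours at 37C before ONE-Glo luminescence.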
* = called active by the depositor; ? = inconclusive; nt = not tested or not shown; [ ] = dose if it differs, or a comment. Shown are actives, neighbours in structure and some others; about 7.5% of the full set was active somewhere. Calls come from the whole dose curve; as a rule, active = well fitted curve in the direction sought with a large enough effect; inconclusive = small, poorly fitted or top-dose-only effect, or another doubt; inactive = no such curve, though single readings can be large; an effect the other way counts as inactive or inconclusive. Potency is the fitted concentration of half-maximal effect.

SMILES	NPC1 prom act	Rab9 promoter act	FLuc modulator	Luc counter	ELG1 genotox	SMN2 splice up
CN1c2ccccc2C(C)(C)C12CC(c1ccc(S(=O)(=O)N3CCCCC3)cc1)=NO2 (stereo unspecified)	-5%	8%	-1%	2%	-5%	1.1µM*
Cc1cccc(N2CCN(C(=O)CCCOc3ccccc3)CC2)c1C	3.2µM*	2.5µM*	7.6µM*	1%	2.6µM*	16µM*
CCc1ccc(NC(=O)C2CCN(c3nnc(-n4c(C)ccc4C)s3)CC2)cc1	nt	nt	-6%	nt	nt	-19%
O=C(O)c1cccc(NC(=O)c2cccc(NC(=O)C3CCCO3)c2)c1 (stereo unspecified)	28%	26%	3µM*	8%	0%	1%
CCOC(=O)c1c(C)[nH]c(N=Nc2ccc(C)cc2C)c1C	?	0.25µM*	15µM*	2%	?	11%
COc1ccc(C(=O)Nc2ccc(C(=O)Nc3cccc(C)c3)cc2)cc1	-8%	-11%	3%	nt	13µM*	nt
CCOc1ccc(C(=O)Nc2ccc(-c3nc4cc(C)ccc4o3)cc2)cc1	nt	nt	-14%	nt	nt	nt
CCC(C(=O)NCCc1ccccc1)n1nc(C)c2sc3ccccc3c2c1=O (stereo unspecified)	nt	nt	19µM*	nt	nt	nt
O=C(NCc1cc([N+](=O)[O-])ccc1O)c1cccnc1Sc1ccc(Cl)cc1	?	16%	?	nt	6.5µM*	nt
CCCCOc1ccc2ccccc2c1C=O	20%	20%	21µM*	-7%	12%	-1%
Cc1ccc(CSc2ncnc3c2cnn3-c2ccccc2)cc1	2%	7%	-20%	-3%	4%	-22%
Cc1ccc(S(=O)(=O)Nc2ccc(C(=O)N3CCCC3)cc2)c(C)c1NS(C)(=O)=O	-3%	0%	0%	nt	0%	nt
O=C(N=Nc1c(O)n(Cc2ccccc2)c2ccccc12)c1cc2ccccc2cc1O	?	?	1.1µM*	-15%	?	10µM*
CCOC(=O)C1CCCN(C(=O)c2cc(Nc3ccc(OC)c(OC)c3)nc3ccccc23)C1 (stereo unspecified)	-1%	5%	11µM*	-4%	-6%	0%
Cc1ccc(-c2csc(=S)[nH]2)cc1	3.2µM*	?	?	nt	?	nt
CN1CCN(C(=S)c2ccc(-c3cccc([N+](=O)[O-])c3)o2)CC1	2.2µM*	2.2µM*	6.7µM*	nt	10µM*	nt
CCOc1ccc(N(C(=O)c2snc(C(N)=O)c2N)C(C(=O)NCC2CCCO2)c2ccc(C)o2)cc1 (stereo unspecified)	0%	1%	13µM*	nt	0%	nt
CCOc1ccccc1NC(=O)C(CC(C)C)NS(=O)(=O)c1ccc2c(c1)CCN2C(C)=O (stereo unspecified)	nt	nt	-8%	nt	nt	5%
CN1CCN(NC(=S)NC(C)(C)CC(C)(C)C)CC1	-6%	-3%	-1%	2%	-4%	4%
O=C(Nc1nc(-c2ccccc2)cs1)c1ccc(N2CCOCC2)c([N+](=O)[O-])c1	-27%	-27%	?	4%	-14%	-105%
Cc1cccc(Nc2nnc(SCC3CCCCO3)s2)c1C (stereo unspecified)	?	19%	9.5µM*	-3%	2%	?
O=C(Nc1ccc2c(c1)OCO2)c1ccc(Cl)cc1Cl	0%	-3%	-2%	nt	6%	nt
COc1ccc(S(=O)(=O)c2c(Nc3cccc(C)c3C)sc(C(=O)c3ccccc3)c2N)cc1	nt	nt	5%	nt	nt	-11%
O=C(Nc1cccc([N+](=O)[O-])c1)c1[nH]ncc1Cl	3.2µM*	4µM*	17µM*	-8%	?	11µM*
O=C(N/N=C/c1ccc(O)cc1)c1cccc(N/N=C/c2ccc(O)cc2)c1	0.56µM*	0.89µM*	2.1µM*	nt	?	nt
SMILES	NPC1 prom act	Rab9 promoter act	FLuc modulator	Luc counter	ELG1 genotox	SMN2 splice up
COC(=O)c1ccc(OCC2c3cc(OC)c(OC)cc3CCN2C(=O)Cc2ccc(OC)cc2)cc1 (stereo unspecified)	nt	nt	2%	nt	nt	nt
Cc1ccc(Nc2nnc(SCC(=O)Nc3ccc(S(=O)(=O)N4CCOCC4)cc3)s2)cc1	7%	19%	3µM*	-5%	?	6%
COc1cc2[nH]c(-c3ccc(C)cc3)cc(=O)c2cc1OC	13%	26%	13µM*	1%[39.9 µM]	11%	?
COc1ccc(NC(=O)C(C(C)C)N2Cc3ccccc3C2=O)cc1 (stereo unspecified)	nt	nt	1%	nt	nt	nt
Cc1nc2sc(C(=O)N(C)c3ccccc3)c(NC(=O)c3ccccc3Cl)c2c(C)c1C	nt	nt	2%	nt	nt	-15%
CCCC(=O)N1c2ccccc2C(N(C(C)=O)c2ccccc2)CC1C (stereo unspecified)	-3%	-9%	1%	-1%	0%	-14%
CCn1ncc(Br)c1C(=O)Nc1sc2c(c1C(N)=O)CCC2	0%	10%	-4%	0%	1%	-9%
C/C(=C\C(=O)c1ccccc1)NNC(=O)c1ccc(Cl)cc1	-2%	8%	-16%	nt	2%	nt
COc1cc(/C=C2\SC(=S)N(NS(=O)(=O)c3ccccc3)C2=O)ccc1O	-5%	-2%	?	nt	1%	nt
O=C(N/N=C/c1ccncc1)c1cc([N+](=O)[O-])cc([N+](=O)[O-])c1O	-4%	-10%	27µM*	1%	3%	11%
Nn1c(SCc2cn3cc(Cl)ccc3n2)nnc1-c1ccncc1	2%	2%	1%	-3%	-3%	5%
O=C1OC2(CCCCC2)OC(=O)C1=CNc1ccc2c(c1)OCO2	8%	0%	?	-2%	5%	11%
COc1cccc(N2CCN(C(=O)c3ccc(C)c(NC(=O)c4nsc5ccccc45)c3)CC2)c1	nt	nt	-2%	nt	nt	nt
COc1ccccc1/C=N/NC(=S)NCc1ccco1	2%	1%	-3%	nt	-2%	nt
COc1cc(C)ccc1OCc1cc(C(=O)N(C)CCCN2CCOCC2)no1	2.8µM*	2.5µM*	12µM*	nt	18µM*	nt
CCOC(=O)C1C(=O)C=C(Nc2ccccc2F)CC1c1ccccc1 (stereo unspecified)	?	?	17µM*	3%	12%	?
Cc1cccc(CNC(=O)c2ccc3c(c2)N(C)C(=O)C2CCCCN32)c1 (stereo unspecified)	nt	nt	-8%	nt	nt	nt
O=C(Nc1ccc(S(=O)(=O)N(Cc2ccccc2)c2ccccc2)cc1)c1ccc([N+](=O)[O-])cc1	nt	nt	-1%	nt	nt	nt
Cc1ccc(C(=O)CSc2nnc(-c3ccco3)n2Cc2ccccc2)cc1	?	?	?	-8%	13%	19%
CCc1nnc(NC(=O)Nc2ccccc2OC)s1	12%	30%	?	-5%	?	?
Cc1ccnc(NC(=O)CC(NC(=O)c2ccccc2Cl)c2ccccc2)c1 (stereo unspecified)	0%	-2%	11µM*	nt	21µM*	nt
CC1(C)Cc2ccccc2C(N/N=C/c2ccc([N+](=O)[O-])cc2)=N1	-3%	-2%	-6%	-1%	5%	-21%
COc1ccc(-c2csc(NC(=O)c3cccs3)c2C(=O)O)cc1OC	13%	15%	24µM*	-1%	-3%	16%
Cc1occc1C(=O)N=Nc1c(O)n(C)c2ccccc12	?	?	1.7µM*	-30%	?	2.8µM*
Oc1ccccc1-c1nnc(COc2ccccc2)o1	8%	4%	15µM*	-4%	?	-4%

Bioassay records (PubChem BioAssay)
